From PubChem BioAssay (NCATS) come the findings set out here.

Assay [1] addresses Rap guanine nucleotide exchange factor 3 (Homo sapiens) (UniProt O95398). Description: Confirmatory qHTS for antagonist of cAMP-regulated guanine nucleotide exchange factor 3 (EPAC1) (AID 1645880). Note: nearly all actives have a fitted effect of over 55% in size. Note: potency is the fitted concentration of half-maximal effect. The method in brief: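 Released BODIPY-GDP fluoresces less than Rap1-bound BODIPY-GDP; the signal is followed at 480/540 nm at 5-min intervals over 30 min, after 5 min at room temperature. Reactions contain 100 nM EPAC1, 250 nM RAP1B-BODIPY-GDP and 50 uM GDP; results are normalized to ATA and DMSO.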
Background: Quantitative high-throughput screening tests each substance at several concentrations.

The target is the same in assay [2]. Nature of the assay: Confirmatory qHTS for agonist of cAMP-regulated guanine nucleotide exchange factor 3 (EPAC1) (AID 1645881).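 For activation: EPAC1 catalysed release of BODIPY-GDP from Rap1B seen as fluorescence loss; 100% = effect of cAMP agonist control.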 Note: nearly all actives have a fitted effect of over 75% in size. Note: potency is the fitted concentration of half-maximal effect.
Assay [3] has as its target Rap guanine nucleotide exchange factor 4 (Homo sapiens) (UniProt Q8WZA2). Description: Confirmatory qHTS for agonist of cAMP-regulated guanine nucleotide exchange factor 4 (EPAC2) (AID 1645884). For activation: % is set by controls: 0 for no effect and ±100 for the full control effect.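 Note: nucleotide exchange releases bodipy-GDP from Rap1 and this lowers its fluorescence; nearly all actives have a fitted effect of over 65% in size.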 Note: potency is the fitted concentration of half-maximal effect.
The target is the same in assay [4]. Nature of the assay: Confirmatory qHTS for antagonist of cAMP-regulated guanine nucleotide exchange factor 4 (EPAC2) (AID 1645885). For activity change, negative = inhibition: % is set by controls: 0 for no effect and ±100 for the full control effect. Note: nearly all actives have a fitted effect of over 25% in size. Note: potency is the fitted concentration of half-maximal effect.
Assay [5] has as its target Rap guanine nucleotide exchange factor 3 (Homo sapiens) (UniProt O95398). Description: Counterscreen qHTS for antagonist of cAMP-regulated guanine nucleotide exchange factor 3 (EPAC1) (AID 1645888). Note: % of control where 0% means no effect. The method in brief: (§1)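 Rap1B-BODIPY-GDP 250 nM + GDP 50 uM; cpds 7-pt, final 9.74 nM–152 uM (activator mode) or from 7.32 nM upwards (inhibitor mode); RT; FI 480/540 nm at 5 and 30 min, then ± cAMP, reread.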
(Counterscreens check selectivity or assay interference.)

The target is the same in assay [6]. Description: Counterscreen qHTS for agonist of cAMP-regulated guanine nucleotide exchange factor 3 (EPAC1) (AID 1645889). For activation: % of control where 0% means no effect. Note: nearly all actives have a fitted effect of over 40% in size. Note: potency is the fitted concentration of half-maximal effect. Put shortly: as §1

Molecules are shown by their SMILES. Results filed as inconclusive are left out. A number with no mark means an inactive call. Activity calls are given as the source filed them. Calls come from the whole dose curve; as a rule, active = well fitted curve in the direction sought with a large enough effect; inconclusive = small, poorly fitted or top-dose-only effect, or another doubt; inactive = no such curve, though single readings can be large; an effect the other way counts as inactive or inconclusive.

Chain of Rap guanine nucleotide exchange factor 4 (Homo sapiens) (Q8WZA2 whole entry, looked up): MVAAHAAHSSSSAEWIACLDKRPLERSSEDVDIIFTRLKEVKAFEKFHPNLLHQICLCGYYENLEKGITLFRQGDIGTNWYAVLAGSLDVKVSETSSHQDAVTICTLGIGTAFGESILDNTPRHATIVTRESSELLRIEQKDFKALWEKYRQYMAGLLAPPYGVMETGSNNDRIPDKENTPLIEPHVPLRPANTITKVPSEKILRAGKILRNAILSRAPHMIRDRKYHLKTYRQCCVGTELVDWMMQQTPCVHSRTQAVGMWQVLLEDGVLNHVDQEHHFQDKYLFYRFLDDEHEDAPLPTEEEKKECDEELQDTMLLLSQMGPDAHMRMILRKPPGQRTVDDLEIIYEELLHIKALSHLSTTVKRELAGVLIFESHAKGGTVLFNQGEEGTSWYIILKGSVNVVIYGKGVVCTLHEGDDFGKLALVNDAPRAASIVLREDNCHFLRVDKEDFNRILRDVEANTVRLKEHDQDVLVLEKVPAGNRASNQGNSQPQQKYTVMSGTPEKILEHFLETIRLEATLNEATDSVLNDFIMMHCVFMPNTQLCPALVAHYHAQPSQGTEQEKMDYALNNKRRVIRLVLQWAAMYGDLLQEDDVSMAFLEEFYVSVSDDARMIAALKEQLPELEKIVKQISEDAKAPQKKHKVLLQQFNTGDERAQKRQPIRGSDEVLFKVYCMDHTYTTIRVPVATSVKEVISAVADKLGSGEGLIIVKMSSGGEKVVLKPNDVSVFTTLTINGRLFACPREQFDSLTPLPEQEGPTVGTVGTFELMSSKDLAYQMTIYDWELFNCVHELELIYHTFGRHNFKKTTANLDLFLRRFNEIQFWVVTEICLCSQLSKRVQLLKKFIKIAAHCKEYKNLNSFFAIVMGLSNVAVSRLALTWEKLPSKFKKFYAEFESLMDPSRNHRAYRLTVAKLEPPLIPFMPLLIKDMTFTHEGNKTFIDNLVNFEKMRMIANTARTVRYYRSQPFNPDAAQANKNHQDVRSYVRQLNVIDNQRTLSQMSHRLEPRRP
Chain of Rap guanine nucleotide exchange factor 3 (Homo sapiens) (O95398 whole entry, looked up): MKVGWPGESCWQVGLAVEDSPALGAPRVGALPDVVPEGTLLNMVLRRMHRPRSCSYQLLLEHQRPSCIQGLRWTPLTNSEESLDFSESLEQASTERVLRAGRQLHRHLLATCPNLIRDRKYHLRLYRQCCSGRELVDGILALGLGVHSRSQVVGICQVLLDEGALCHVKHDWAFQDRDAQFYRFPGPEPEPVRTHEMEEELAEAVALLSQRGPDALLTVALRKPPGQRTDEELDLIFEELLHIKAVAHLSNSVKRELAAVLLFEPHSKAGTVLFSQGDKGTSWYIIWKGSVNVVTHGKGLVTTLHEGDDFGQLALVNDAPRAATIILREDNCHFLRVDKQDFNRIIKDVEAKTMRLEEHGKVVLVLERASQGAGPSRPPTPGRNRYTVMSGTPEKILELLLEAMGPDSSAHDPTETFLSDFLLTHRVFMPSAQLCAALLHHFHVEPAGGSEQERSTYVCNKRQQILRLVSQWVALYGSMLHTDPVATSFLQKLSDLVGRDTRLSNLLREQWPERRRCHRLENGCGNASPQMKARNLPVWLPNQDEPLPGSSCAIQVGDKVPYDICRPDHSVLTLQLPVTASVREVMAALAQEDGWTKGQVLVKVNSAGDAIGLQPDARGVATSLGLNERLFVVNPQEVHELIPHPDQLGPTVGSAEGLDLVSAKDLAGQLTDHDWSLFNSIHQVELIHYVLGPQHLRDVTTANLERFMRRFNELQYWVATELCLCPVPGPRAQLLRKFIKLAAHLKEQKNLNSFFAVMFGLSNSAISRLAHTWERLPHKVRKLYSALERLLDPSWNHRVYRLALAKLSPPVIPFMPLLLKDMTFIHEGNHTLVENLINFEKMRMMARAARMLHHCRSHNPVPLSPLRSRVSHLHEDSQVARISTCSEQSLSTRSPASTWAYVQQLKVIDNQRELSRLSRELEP

As for `Cc1ccc2nc(-c3ccccc3)c(Cc3ccccc3C(F)(F)F)n2c1`, the Potency result in assay [1], in assay [2], in assay [3], in assay [4], in assay [5] and in assay [6] was “inactive” throughout.
On to `O=CN1N=C(c2ccccc2)CC1c1ccc(Cl)cc1` (stereo unspecified), for which the Potency entry in assay [1], in assay [2], in assay [3], in assay [4], in assay [5] and in assay [6] was “inactive” throughout.
Take `C[n+]1cc(C(=O)N2CCCCC2)ccc1/C=C/c1c[nH]c2ccccc12`: the Potency entry in assay [1] and in assay [4] was “inactive” each time. Further, the Potency in assay [2] is 89.1 µM (active). Also, the activation is 10.6% [at 17.1 µM, percent relative to cAMP agonist control] in assay [3] and 14.5% [at 30.8 µM] in assay [6]. In addition, the activity change, negative = inhibition in assay [5] was -7.76% [at 30.8 µM].
For `CCc1nc(C)cn1S(=O)(=O)c1cc(C)c(OC)cc1C`, the Potency result in assay [1], in assay [2], in assay [3], in assay [4], in assay [5] and in assay [6] was “inactive” in each case.
Consider `CC(OC(=O)CCN1C(=O)C2CC=CCC2C1=O)C(=O)Nc1cccc(C#N)c1` (stereo unspecified), for which the Potency entry in assay [1], in assay [2] and in assay [4] was “inactive” throughout. Also, the activation was 3.57% [at 17.1 µM, percent relative to cAMP agonist control] in assay [3] and 3.18% [at 30.8 µM] in assay [6]. The activity change, negative = inhibition in assay [5] is -8.99% [at 30.8 µM].
Take `COc1ccc(C(=O)Nc2cccc(/C=C(\CCC(=O)O)c3nc4ccccc4s3)c2)cc1`: the Potency in assay [1] was 21.3 µM (active). Also, the Potency entry in assay [2], in assay [3], in assay [4], in assay [5] and in assay [6] was “inactive” throughout.
Turning to `COc1ccccc1/C=C/C=C1\Oc2c(ccc(O)c2CN2CCN(CCO)CC2)C1=O`, the Potency entry in assay [1] and in assay [5] was “inactive” throughout. Moreover, the Potency was 100 µM (active) in assay [2], 100 µM (active) in assay [3], 84.9 µM (active) in assay [4] and 39.8 µM (active) in assay [6].
As for `N#C/C(=C(/O)CCl)c1nc2c(s1)CCc1ccccc1-2`, the Potency in assay [1] was 6.75 µM (active). Also, the Potency result in assay [2], in assay [3], in assay [4], in assay [5] and in assay [6] was “inactive” each time.
Consider `CCOc1c(OC)cccc1C(=O)NCC1(c2ccccc2)CCCC1`, for which the Potency entry in assay [1], in assay [2], in assay [3], in assay [4], in assay [5] and in assay [6] was “inactive” in each case.
Turning to `CCC(C)NC(=O)Cn1c(=O)n(CCCCCC(=O)Nc2ccccc2)c(=O)c2sccc21` (stereo unspecified), the Potency result in assay [1], in assay [2], in assay [3], in assay [4], in assay [5] and in assay [6] was “inactive” each time.
Turning to `CCCC1CC(c2csc(N)n2)CCO1` (stereo unspecified), the Potency result in assay [1], in assay [2], in assay [3], in assay [4], in assay [5] and in assay [6] was “inactive” in each case.
As to `COC(=O)c1sc(-c2ccc(C(C)(C)C)cc2)cc1NC(=O)c1ccccc1C(=O)O`, in assay [1], the Potency was 50.1 µM (active). Also, the Potency result in assay [2] and in assay [4] was “inactive” throughout. In addition, the activation in assay [3] is 5.26% [at 17.1 µM, percent relative to cAMP agonist control]; in assay [6], 9.25% [at 30.8 µM]. Moreover, in assay [5], the activity change, negative = inhibition is -19.7% [at 30.8 µM].
For the compound `CC(/C=C1\SC(=S)N(C(C(=O)O)C(C)C)C1=O)=C\c1ccccc1` (stereo unspecified), the Potency in assay [1] was 47.8 µM (active). The Potency entry in assay [2], in assay [3], in assay [4], in assay [5] and in assay [6] was “inactive” throughout.
Take `Cc1cc(C)c(C)c(S(=O)(=O)Nc2cccc(S(=O)(=O)Nc3ccccc3C(=O)O)c2)c1C`: the Potency in assay [1] is 39.8 µM (active). The Potency result in assay [2] and in assay [4] was “inactive” in each case. The activation is 4.6% [at 17.1 µM, percent relative to cAMP agonist control] in assay [3] and 0.792% [at 30.8 µM] in assay [6]. Besides, in assay [5], the activity change, negative = inhibition was -6.25% [at 30.8 µM].
Regarding `Cc1nnnn1-c1ccc(CC(=O)O)cc1`, the Potency result in assay [1], in assay [2] and in assay [4] was “inactive” throughout. Also, the activation was -2.24% [at 17.1 µM, percent relative to cAMP agonist control] in assay [3] and -1.16% [at 30.8 µM] in assay [6]. For the same compound, the activity change, negative = inhibition in assay [5] was -6.83% [at 30.8 µM].
`Cc1cccc(NC(=S)NC(=O)/C=C/c2ccco2)c1`: the Potency in assay [1] was 75.7 µM (active). For the same compound, the Potency result in assay [2], in assay [3], in assay [4], in assay [5] and in assay [6] was “inactive” throughout.
As for `CCc1nc2c(OCCOc3ccc(F)cc3)cccn2c1N(C)C(=O)c1ccc(OC)cc1`, the Potency result in assay [1], in assay [2] and in assay [4] was “inactive” in each case. The activation is 3.55% [at 17.1 µM, percent relative to cAMP agonist control] in assay [3] and 11.5% [at 30.8 µM] in assay [6]. Besides, the activity change, negative = inhibition in assay [5] was -15.6% [at 30.8 µM].
With `O=C1CSC2(C(=O)N(Cc3cccc(C(F)(F)F)c3)c3ccccc32)N1c1ccc(F)c(F)c1` (stereo unspecified), the Potency result in assay [1], in assay [2], in assay [3], in assay [4], in assay [5] and in assay [6] was “inactive” in each case.
Consider `CCOC(=O)C1CCN(C(=O)c2cccc(S(=O)(=O)N(CC)c3ccccc3)c2)CC1`, for which the Potency result in assay [1], in assay [2], in assay [3], in assay [4], in assay [5] and in assay [6] was “inactive” in each case.
On to `CC(=O)NC(c1ccco1)c1cc(Cl)c2cccnc2c1O` (stereo unspecified), for which the Potency result in assay [1], in assay [2], in assay [3], in assay [4], in assay [5] and in assay [6] was “inactive” throughout.
On to `CCOc1ccc(/C=C/C(=O)c2cc(Br)ccc(=O)c2O)cc1`, for which, in assay [1], the Potency is 33.8 µM (active). Also, the Potency entry in assay [2], in assay [3], in assay [4], in assay [5] and in assay [6] was “inactive” each time.
